Measured values taken from PubChem BioAssay (NCATS).
Results filed as inconclusive are left out. Values without a mark were called inactive. Activity calls are given as the source filed them. Calls follow the shape of the dose curve; as a rule, active = well fitted inhibition curve with a large enough effect; inconclusive = small, poorly fitted or top-dose-only effect; inactive = flat fitted curve, though single readings scatter.

Target: Calcium and integrin-binding protein 1 (Homo sapiens) (UniProt Q99828)
Sequence (Q99828 whole entry, looked up): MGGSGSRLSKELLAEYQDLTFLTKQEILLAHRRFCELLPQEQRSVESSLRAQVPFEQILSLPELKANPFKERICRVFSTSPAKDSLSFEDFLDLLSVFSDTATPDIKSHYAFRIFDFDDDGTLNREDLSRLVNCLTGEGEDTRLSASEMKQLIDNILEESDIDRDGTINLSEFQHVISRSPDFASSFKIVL
Assay: Primary qHTS for Identification of Calcium Integrin Binding Protein 1 (CIB1) Competitor (AID 1508620);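 as to activity change, negative = inhibition: GST tagged CIB1 binding a fluorescein labelled alphaIIb integrin peptide tracer; top concentration of the series differs between compounds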
Conditions: CIB1-GST / FITC-alphaIIb peptide fluorescence polarization; series mostly up to 114 µM; activity change, negative = inhibition: at the top concentration
Excerpt: Assay Provider: Ulhas P. Naik, PhD Sidney Kimmel Medical College Thomas Jefferson University, Philadelphia, PA Primary function of platelets is to maintain hemostasis. At the site of vascular injury, platelets adhere to adhesive proteins such as collagen and von Willebrand factor. Adherent platelets are activated and generate soluble platelet agonists such as thrombin, ADP and thromboxane A2. Following exposure of circulating platelets to these agonists, results in platelet shape change, granule secretion and activation of platelet integrin alphaIIb-beta3. Ligand binding to activated integrin alphaIIb-beta3 triggers outside-in signaling, leading to platelet aggregation, stabilization of platelet plug, and clot retraction. Upon atherosclerotic plaque rupture also causes platelet plug formation, which underlies a number of cardiovascular diseases such as myocardial infraction and stroke. A number of anti-platelet drugs such as aspirin, clopidogrel, prasugrel, vorapaxar, and eptifibatide are currently available to prevent the thrombotic complications. However, these anti-platelet agents have several limitations including inherent variability in individual responses, developing resistance, and serious bleeding side effects. For these reasons they are not suitable for long-term protection. Based on the experiences with current anti-platelet drugs, it appears that the most useful therapeutic approach is to intersect the secondary responses such as integrin outside-in signaling or recruitment of platelets by TxA2 and secreted ADP. Compounds, which can largely preserve the primary hemostatic function of platelets but inhibit secondary response will be most desired therapeutic agents for treatment of cardiovascular disease. CIB1 is a calcium integrin binding protein, which specifically interact with the alphaIIb subunit of integrin alphaIIb-beta3. Binding of CIB1 to alphaIIb regulates the outside-in signaling in platelets, which is needed for thrombus stabilization and thrombus growth. […] Therefore, we propose that discovery of a small molecule that can prevent the association of CIB1 and alphaIIb-beta3 will be a potential anti-platelet agent that can block the thrombus formation without undue effect on hemostasis. Reference: [1] Naik MU, Nigam A, Manrai P, et al. CIB1 deficiency results in impaired thrombosis: the potential role of CIB1 in outside-in signaling through integrin alpha IIb beta 3. J Thromb Haemost.
PROTOCOL TABLES SEQUENCE No. (1, 2, 3, etc.); […] (e.g., Cells, Incubation, Reagent, etc.); VALUE and DESCRIPTION. 1; Reagent; 3 uL; Protein or buffer (4/3x) 2; Compound; 46 nL; Control inhibitor / compound library 3; Time; 15 min; Room temperature incubation 4; Reagent; 1 uL; Fluorescent labeled peptide (4x) 5; Time; 1000 rpm; Centrifuge 6; Time; 15 min; Room temperature incubation 7; Detection; Ex 480/ Em 540; ViewLux Fluorescence Read NOTES (numbers refer to sequence above) 1; Protein Mixture: C1B1-GST (final concentrations of 1 uM). […] 3; Room temperature incubation. 4; Fluorescent Labeled Peptide: FITC-aIIb (final concentration of 100 nM). Sequence of alphaIIb peptide: Acetyl-[…]-FITC (purity is 95.83%). 5; Centrifuge 1000 rpm (164 g) for 15 seconds. 6; Room temperature incubation. 7; ViewLux Fluorescent Polization Read: excitation = 480(20) / emission = 540(25) S and P; FITC Dichroic mirror.
% is scaled to controls: 0 for no effect and ±100 for the full control effect; potency is read from the fitted curve at half-maximal effect.

Compound	activity change, negative = inhibition	Potency
CCCCCCCCCCCCCCCCCC(=O)OCC(O)CO (stereo not given)	5.13%	–
CCCSS/C(CCO)=C(\C)N(C=O)Cc1cnc(C)nc1N	8.45%	–
O=C(COc1ccc(Cl)cc1)N1CCN(Cc2ccc3c(c2)OCO3)CC1	3.99%	–
COC(=O)[C@@H]1CC2=CC(=O)CC[C@]2(C)[C@@]23O[C@@H]2C[C@@]2(C)[C@@H](CC[C@@]24CCC(=O)O4)[C@H]13	2.4%	–
CC(C)n1nc(-c2cc3cc(O)ccc3[nH]2)c2c(N)ncnc21	–	inactive
Nc1ccc(C(=O)Nc2ccccc2N)cc1	-17.4%	–
CC(C)(C)NC(=O)[C@@H]1CN(Cc2cccnc2)CCN1C[C@@H](O)C[C@@H](Cc1ccccc1)C(=O)N[C@H]1c2ccccc2C[C@H]1O	–	inactive
CC(=O)Nc1c(I)cc(I)c(C(=O)O)c1I	19.3%	–
C#C[C@]1(OC(C)=O)CC[C@H]2[C@@H]3CCC4=C[C@@H](OC(C)=O)CC[C@@H]4[C@H]3CC[C@@]21C	–	inactive
Cc1nc2n(c(=O)c1CCN1CCC(c3noc4cc(F)ccc34)CC1)CCC[C@H]2O	–	inactive
CC/C(=C(/CC)c1ccc(O)cc1)c1ccc(O)cc1	-0.326%	–
O=c1ccc2ccccc2o1	-6.47%	–
C[C@]12C=CC(=O)C=C1[C@@H](F)C[C@@H]1[C@@H]2[C@@H](O)C[C@@]2(C)[C@H]1CC[C@]2(O)C(=O)CO	1.28%	–
CCOC(=O)/C=C(C)/C=C/C=C(C)/C=C/c1c(C)cc(OC)c(C)c1C	-9.89%	–
NC[C@H]1O[C@H](O[C@H]2[C@H](O)[C@@H](O[C@H]3O[C@H](CO)[C@@H](O)[C@H](N)[C@H]3O)[C@H](N)C[C@@H]2N)[C@H](N)[C@@H](O)[C@@H]1O	2.2% [at 57.7 µM]	–
Cc1cc(=O)n(-c2ccccc2)n1C	-3.34%	–
COc1cc(C=C2CCC/C(=C\c3ccc(O)c(OC)c3)C2=O)ccc1O	-10.6%	–
CN1CCN(C(c2ccccc2)c2ccccc2)CC1	–	inactive
C#C[C@]1(O)CC[C@H]2[C@@H]3CCC4=CC(=O)CC[C@@H]4[C@H]3CC[C@@]21C	6.02%	–
COC(=O)CCc1ccc(OCC(O)CNC(C)C)cc1 (stereo not given)	–	inactive

Compound	activity change, negative = inhibition	Potency
C[C@]12CCC(=O)C=C1CC[C@H]1[C@@H]3CC[C@](O)(C(=O)CO)[C@@]3(C)C[C@H](O)[C@@]12F	-1.46%	–
NC(=O)C(=O)N/N=C/c1ccc([N+](=O)[O-])o1	6.07%	–
C=C1C(=C/C=C2\CCC[C@]3(C)[C@@H]([C@H](C)/C=C/[C@@H](O)C4CC4)CC[C@@H]23)C[C@@H](O)C[C@@H]1O	1.12%	–
CCN(CCCCOC(=O)c1ccc(OC)c(OC)c1)C(C)Cc1ccc(OC)cc1 (stereo not given)	1.63%	–
O=C(Nc1ccc(Cl)c(Cl)c1)C1CC1	-1.24%	–
NC(=NCCCCCCN=C(N)/N=C(\N)Nc1ccc(Cl)cc1)/N=C(\N)Nc1ccc(Cl)cc1	-21.9%	–
NC(CS)C(=O)O (stereo not given)	-1.56%	–
CC(=O)OCC(=O)[C@@]1(OC(C)=O)[C@@H](C)C[C@H]2[C@@H]3C[C@H](F)C4=CC(=O)C=C[C@]4(C)[C@@]3(F)[C@@H](O)C[C@@]21C	6.16%	–
CC(=O)Oc1ccc(C(=C2CCCCC2)c2ccc(OC(C)=O)cc2)cc1	-7.83%	–
Cc1c(C(N)=O)cc([N+](=O)[O-])cc1[N+](=O)[O-]	-10.5%	–
CCOc1ccc(NC(=O)CC(C)O)cc1 (stereo not given)	-0.909%	–
COc1ccc(CCN2CCC(Nc3nc4ccccc4n3Cc3ccc(F)cc3)CC2)cc1	-4.41%	–
CCN(CC)C(=O)/C(C#N)=C/c1cc(O)c(O)c([N+](=O)[O-])c1	-14.8%	–
CCCCOc1ccc(C(=O)CCN2CCCCC2)cc1	-10.4%	–
CCOc1ccc2nc3cc(N)ccc3c(N)c2c1	–	44.7 µM (active)
CCN(CC)CCOc1ccc(C(O)(Cc2ccc(Cl)cc2)c2ccc(C)cc2)cc1 (stereo not given)	-8.34%	–
CCCCC(=O)O[C@]1(C(=O)CO)CC[C@H]2[C@@H]3CCC4=CC(=O)CC[C@]4(C)[C@H]3[C@@H](O)C[C@@]21C	-2.91%	–
Cc1c(C(C)C)c(=O)n(-c2ccccc2)n1C	1.39%	–
CCN(CC)C(=O)N1CCN(C)CC1	-0.469%	–
C=CCc1ccc(O)c(OC)c1	-4.11%	–
